Sampled rows, rich in hits. Any-hit rate of the full collection: about 3.1%.
dFosB act-1: enhances mouse delta FosB homodimer DNA binding; P13346; purified delta FosB, TAMRA-CDK5 oligo fluorescence polarization; percent of positive-control signal above neutral wells; activation, % at 25 µM; actives 0.99% (n = 340,000);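 active = mean activation above about 17%, with every replicate also reaching it, limit read from the data, passing the limit was not always enough; inconclusive = only one of the two conditions met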
RAD52 anneal inh: inhibitors of human RAD52 DNA annealing; P43351; recombinant RAD52 DNA annealing, FRET fluorescence; inhibition, % at 18.7 µM; actives 0.46% (n = 360,000); AID 651710;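 active = every replicate showing at least 50% inhibition; inconclusive = mean inhibition at least 50% but not in every replicate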
DENV2 CPE: protects cells from dengue virus 2 cytopathic effect. actives 1.7% (n = 350,000). CPE inhibition, % at 9.99 µM. DENV2-infected cells, cytopathic effect rescue, plate reader; in the data active = CPE inhibition above about 20%, passing the limit was not always enough; inconclusive = no clear call, values can overlap the other calls; tested in BHK-21 cells
GSIS activator: GLuc luminescence reporter in INS-1E cells, primary screen for activators of glucose-dependent secretion of insulin; actives 0.61% (n = 370,000); activation, % at 16.6 µM; INS-1E GLuc reporter insulin secretion, 2-3 h;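 active = lowest replicate activation of at least 40%, so every replicate reaches that level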
MLL AF4-AF9 inh: blocks AF4 peptide binding to human AF9; AlphaScreen, biotin-AF4 peptide binding to FLAG-AF9; inhibition, % at 10 µM; actives 0.47% (n = 350,000); AID 651704;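 active = every replicate reaching a set inhibition limit, whatever the replicate mean, cut at about 25% in these data; inconclusive = mean inhibition reaches that limit but some replicates miss it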
RAD54 inh: RAD54 (human) branch migration inhibition. Q92698. RAD54 Holliday junction branch migration, FAM/BHQ fluorescence. inhibition, % at 10.4 µM. actives 0.14% (n = 360,000). AID 602329;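 active = mean normalized replicate activity at least 40 and at least half of replicates scoring 40 or more; inconclusive = only one of the two criteria met; inactive = mean below 40 and under half of replicates reaching 40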;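 also: inhibitors cause a drop in the FAM fluorescence signal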
Target sequence (Q92698 whole entry, looked up): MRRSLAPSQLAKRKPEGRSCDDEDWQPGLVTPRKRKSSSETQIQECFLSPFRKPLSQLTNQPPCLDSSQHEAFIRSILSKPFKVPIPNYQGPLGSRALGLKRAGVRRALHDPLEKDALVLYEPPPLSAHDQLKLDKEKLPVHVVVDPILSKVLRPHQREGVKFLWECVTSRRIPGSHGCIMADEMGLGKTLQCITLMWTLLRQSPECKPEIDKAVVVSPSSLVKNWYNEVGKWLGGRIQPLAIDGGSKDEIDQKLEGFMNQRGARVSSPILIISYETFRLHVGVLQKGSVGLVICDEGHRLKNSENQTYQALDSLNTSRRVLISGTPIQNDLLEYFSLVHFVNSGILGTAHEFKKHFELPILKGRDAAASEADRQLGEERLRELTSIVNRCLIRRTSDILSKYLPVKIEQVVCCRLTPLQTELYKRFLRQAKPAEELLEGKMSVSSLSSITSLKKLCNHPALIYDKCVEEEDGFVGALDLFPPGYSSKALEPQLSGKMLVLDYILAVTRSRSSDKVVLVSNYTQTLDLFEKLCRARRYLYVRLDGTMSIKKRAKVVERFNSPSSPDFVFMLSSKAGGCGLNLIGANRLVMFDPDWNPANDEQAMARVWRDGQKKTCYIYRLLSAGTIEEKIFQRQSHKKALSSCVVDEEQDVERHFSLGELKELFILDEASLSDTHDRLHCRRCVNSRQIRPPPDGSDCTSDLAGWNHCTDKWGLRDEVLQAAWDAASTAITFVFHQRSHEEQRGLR
dFosB act-2: delta FosB (mouse) homodimer activation. shares compounds with dFosB act-1. purified delta FosB, TAMRA-CDK5 oligo fluorescence polarization; normalised: neutral wells 0, positive control 100. activation, % at 24.9 µM. 2,400 tested, under 10 active. AID 588690;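 active = highest replicate activation at or above 34% and every replicate reaching that threshold; inconclusive = meets only one of the two criteria; inactive = meets neither criterion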;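 also: higher polarization means more probe DNA bound by delta FosB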
Hits are given with their value; - = inactive; ? = inconclusive; . = not tested or not shown.

SMILES | dFosB act-1 | RAD52 anneal inh | DENV2 CPE | GSIS activator | MLL AF4-AF9 inh | RAD54 inh | dFosB act-2
O=C(Nc1ccc2c(c1)CCC2)c1cc(S(=O)(=O)N2CCN(c3ccccc3)CC2)ccc1Cl | 24 | . | . | . | . | . | -
Cc1cc(C)cc(OCC(=O)OC/C(O)=C(\C#N)c2nc3ccccc3[nH]2)c1 | - | . | . | - | . | . | .
COC(=O)c1c(NC(=O)Cn2cc([N+](=O)[O-])cn2)sc2c1CCC2 | 27 | . | . | . | . | - | -
Cc1ccc(SCc2c(C(=O)N/N=C/c3ccc4c(c3)OCO4)nnn2-c2nonc2N)cc1 | 52 | - | - | - | - | - | -
N#Cc1ccc(-c2ccc(OCC(=O)NCC(=O)Nc3ccc(F)c(F)c3F)cc2)cc1 | 41.8 | - | ? | - | - | - | -
COc1cccc(-c2nn(C)c3sc(C(=O)NCc4ccc(C)cc4)cc23)c1 | - | . | . | . | . | . | .
Cc1ccc(SCc2c(C(=O)N/N=C/c3ccccc3)nnn2-c2nonc2N)cc1 | 25 | - | - | - | - | . | -
N#C/C(=C\c1c[nH]c2ccccc12)C(=O)Nc1ncc(Cc2ccc(Cl)cc2Cl)s1 | 31 | - | - | . | - | . | -
CCNC(=O)C[C@@H]1CC[C@@H]2[C@@H](COc3ccc(NC(=O)c4ccc(C(F)(F)F)cc4)cc3C(=O)N2C)O1 | . | - | - | - | - | - | .
O=C(O)c1cccc(S(=O)(=O)NCc2cccs2)c1 | - | . | . | . | . | - | .
O=C(COc1c(Br)cc(Br)cc1Br)N/N=C/c1ccco1 | 31 | . | . | . | . | - | -
COc1cc(-c2cnc3c(NC=O)cc(-c4cccc(C(F)(F)F)c4)cn23)cc(OC)c1OC | . | - | - | - | - | - | .
CN1C(=O)c2cc(NC(=O)C3CCCCC3)ccc2OC[C@H]2O[C@H](CC(=O)NCC3CCCCC3)CC[C@@H]21 | . | - | - | - | - | . | .
Cc1cccc(Nc2nc(N)c([N+](=O)[O-])c(NCc3ccco3)n2)c1 | 53 | - | - | - | - | - | -
COc1ccc(C(=O)CSc2nc(N)nc(SC)c2C#N)cc1 | 56.4 | . | . | . | . | - | -
CC(Nc1nc(N2CCNCC2)nc2ccccc12)c1ccccc1 (stereo not drawn) | 48 | - | - | - | - | . | -
Cn1cnc(S(=O)(=O)N2C[C@H](O)COC[C@@H]3O[C@H](CC(=O)N4CCN(c5ccccc5)CC4)CC[C@H]32)c1 | . | - | - | - | - | - | .
CN(C)CC(=O)Nc1ccc2c(c1)[C@H]1C[C@H](CC(=O)NCC3CC3)O[C@@H](CO)[C@H]1O2 | . | - | - | - | - | - | .
Cc1ccc(-c2cc(C(=O)N/N=C/c3c(C)nn(C)c3C)c3ccccc3n2)cc1C | 43 | . | . | . | . | - | -
CCCCC(=O)Nc1ccc(C(=O)NNC(=O)CCc2ccccc2)cc1 | - | - | - | - | - | - | .
COc1cccc(Oc2ccc(C(F)(F)F)cc2NC(=O)CN2C(=O)NC3(CCCC3)C2=O)c1 | 45 | - | - | - | - | - | -
COC(=O)C1=C(COc2ccccc2)NC(=O)NC1c1ccc2ccccc2c1 (stereo not drawn) | . | - | - | - | - | . | .
COc1ccc(S(=O)(=O)Nc2cccc3c2O[C@H](CN(C)Cc2ccc(Cl)c(Cl)c2)[C@H](C)CN([C@@H](C)CO)C3=O)cc1 | . | . | . | - | . | . | .
O=C(COC(=O)c1cccnc1Nc1cccc(C(F)(F)F)c1)NCc1ccc2c(c1)OCO2 | 19 | . | . | . | . | - | -
CNC(=O)c1c[nH]c2ccc(S(=O)(=O)Nc3cccc(SC)c3)cc2c1=O | 19.4 | - | - | - | - | - | -
SMILES | dFosB act-1 | RAD52 anneal inh | DENV2 CPE | GSIS activator | MLL AF4-AF9 inh | RAD54 inh | dFosB act-2
COc1ccc(S(=O)(=O)N[C@@H]2CC[C@@H](CC(=O)N3CCC(Cc4ccccc4)CC3)O[C@H]2CO)cc1 | . | - | - | - | - | - | .
CCCCCCCC[n+]1cccc(C(=O)N(CC)CC)c1 | - | - | - | - | - | . | .
Cc1cccn2c(=O)c3cc(C(=O)NCCc4ccccc4)c(=N)n(Cc4ccco4)c3nc12 | - | - | - | - | - | - | .
COc1ccc(S(=O)(=O)Nc2ccc3c(c2)C(=O)N([C@H](C)CO)C[C@@H](C)[C@H](CN(C)C(=O)Nc2ccc(F)cc2)OCCCC[C@H](C)O3)cc1 | . | - | - | - | - | - | .
CN1CCN(C(=O)C[C@H]2CC[C@H](NC(=O)Cc3ccccn3)[C@@H](CO)O2)CC1 | . | - | - | - | - | - | .
COc1cccc(C(=O)Nc2ccc3c(c2)C(=O)NC3=O)c1 | 23 | - | - | - | - | - | -
C/C(=N\NC(=O)c1nnn(-c2nonc2N)c1CSc1ccccc1)c1ccco1 | 38 | - | - | - | - | - | -
Cn1cc(Cl)c(C(=O)Nc2nc3ccc(Cl)cc3s2)n1 | 23.5 | . | . | . | . | - | -
CN(c1ccc(OCC(=O)OCC(=O)c2c(N)n(C)c(=O)n(C)c2=O)cc1)S(=O)(=O)c1ccc2ccccc2c1 | 33.2 | - | - | - | - | . | -
COC(=O)c1ccc(NC(=O)CN2C(=O)NC3(CCC(C)CC3)C2=O)cc1 (stereo not drawn) | 18 | - | - | - | - | - | -
O=C(CSc1nc(-c2cccs2)cc(C(F)(F)F)n1)NCc1ccccc1 | 21.5 | . | . | - | . | - | -
O=C(Nc1ccon1)c1sc2cc(Cl)ccc2c1Cl | 41 | - | - | - | - | - | -
CC=Cc1ccc2n(c1=O)C[C@H]1N[C@@H]2[C@@H](C(=O)NCc2ccc3c(c2)OCO3)[C@@H]1CO (mixture of isomers) | . | - | - | - | - | - | .
CO[C@@H]1CN(C)C(=O)c2ccc(NS(=O)(=O)c3ccccc3)cc2OC[C@H](C)N(C(=O)NC(C)C)C[C@@H]1C | . | - | - | - | - | - | .
O=C(O)CCNC(=O)OCC1c2ccccc2-c2ccccc21 | - | - | - | - | - | - | .
Cc1ccc(NC(=O)c2cc(-c3cc(Cl)ccc3O)n[nH]2)cc1C | 22.3 | - | - | - | - | - | -
Cc1ccc2nc(-c3ccc(NC(=O)CSc4ccccc4)cc3)[nH]c2c1 | 25 | . | . | . | . | - | -
COc1cccc(S(=O)(=O)N[C@H]2C=C[C@H](CC(=O)NCc3ccncc3)O[C@@H]2CO)c1 | . | - | - | - | - | - | .
O=C1C2=C(NC(=S)NC2c2ccc(Cl)cc2)NC(c2ccc(Cl)cc2)N1c1ccc(Cl)cc1 (stereo not drawn) | 82 | . | . | . | . | - | -
CCOC(=O)c1cc2c(N)c(C(=O)c3ccc(Br)cc3)sc2[nH]c1=O | 21.9 | - | - | - | . | . | -
Nc1ccccc1SC1CC(=O)N(c2ccc(Cl)c(Cl)c2)C1=O (stereo not drawn) | 27 | - | - | - | - | - | -

Compound activity (PubChem)
